Assay outcomes as filed in PubChem.
IL1B secr inh = qHTS for Inhibitors of Inflammasome Signaling: IL-1-beta AlphaLISA Primary Screen | THP-1 LPS/ATP IL-1B secretion, AlphaLISA, 16 h; active compounds read low | activity change, % at 57.5 µM | hit rate 4.7% among 360,000; in the data active means activity change below about -50%; inconclusive means mostly about -30% to -49%; further: on the % scale 0 is the no-effect control and ±100 the full control effect
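Secreted IL-1B measured by AlphaLISA bead assay after 16 h compound exposure of THP-1 cells; compounds (final up to 57.5 uM) added 1 h before LPS (250 ng/mL) and ATP (1.25 mM) stimulation; lower signal means less secretion.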
MCF10A rereplic = A quantitative high throughput screen for small molecules that induce DNA re-replication in MCF 10a normal breast cells | MCF 10A DNA re-replication, Hoechst nuclear intensity, 48 h | Potency, µM (titrated, usually from 46.1 µM), without a hit: at the top dose activity, positive = re-replication, usual class: activators | hit rate 2.9% among 350,000 | AID 624296, 2012; further: potency means the concentration at half of the fitted maximal effect; % of control where 0% means no effect; nearly all actives have a fitted effect of over 50% in size
RORgamma inh = qHTS for inhibitors of ROR gamma transcriptional activity; Drosophila S2 Gal4-RORgamma UAS-luciferase reporter, 20 h; hit rate 5.4% among 310,000; Nuclear receptor ROR-gamma (Mus musculus), P51450; Potency, µM (doses to about 53.6 µM), inactives show top-dose activity change, negative = inhibition, actives largely listed as inhibitors; further: potency means the concentration at half of the fitted maximal effect; on the % scale 0 is the no-effect control and ±100 the full control effect; nearly all actives have a fitted effect of over 60% in size
Target sequence (P51450 whole entry, looked up, the tested form may be a part): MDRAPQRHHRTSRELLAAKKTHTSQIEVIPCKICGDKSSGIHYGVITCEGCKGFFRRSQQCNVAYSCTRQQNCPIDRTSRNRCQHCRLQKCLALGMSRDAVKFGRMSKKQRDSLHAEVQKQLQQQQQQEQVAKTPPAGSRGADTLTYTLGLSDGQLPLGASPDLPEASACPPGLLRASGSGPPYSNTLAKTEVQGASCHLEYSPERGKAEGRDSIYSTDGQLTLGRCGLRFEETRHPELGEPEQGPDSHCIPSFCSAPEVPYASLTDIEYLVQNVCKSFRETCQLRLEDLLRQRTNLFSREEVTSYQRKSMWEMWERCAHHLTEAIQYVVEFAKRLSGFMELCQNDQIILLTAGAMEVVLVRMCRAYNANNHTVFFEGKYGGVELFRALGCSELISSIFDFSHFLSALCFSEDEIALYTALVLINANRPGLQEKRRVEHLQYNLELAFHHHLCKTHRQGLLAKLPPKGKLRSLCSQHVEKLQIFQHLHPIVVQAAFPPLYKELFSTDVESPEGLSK
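Using a luciferase readout, inhibitors were identified by reduced reporter activity in Drosophila cells coexpressing a copper-inducible Gal4–ROR gamma fusion and UAS-driven Photinus luciferase, incubated 20 hr after 700 uM copper sulfate.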
SW480 rerep = A quantitative high throughput screen for small molecules that induce DNA re-replication in SW480 colon adenocarcinoma cells; SW480 DNA re-replication, Hoechst DNA content imaging, 48 h; hit rate 1.8% among 340,000; Potency, µM (top dose mostly 46.1 µM), for inactives: at the highest dose re-replication activation, usual class: activators; further: potency means the concentration at half of the fitted maximal effect; % of control where 0% means no effect; nearly all actives have a fitted effect of over 55% in size
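Quantitative HTS format with DMSO vehicle controls; 48 hr drug incubation at 37 C, then 40 min Hoechst staining and scanning imager measurement at 405 nm excitation.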
VP16 counter = VP16 counterscreen qHTS for inhibitors of ROR gamma transcriptional activity. AID 2546, 2010. Drosophila S2 Gal4-VP16 UAS-luciferase, luminescence, 20 h. hit rate 3.5% among 310,000. Potency, µM (doses to about 53.6 µM), inactives show top-dose activity, negative = inhibition, hits mostly inhibitors;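 further: Gal4-VP16 expression switched on by copper sulfate through the metallothionein promoter; potency means the concentration at half of the fitted maximal effect; on the % scale 0 is the no-effect control and ±100 the full control effect; nearly all actives have a fitted effect of over 50% in size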
* marks the source's active call; other numbers are inactive results; i = inactive; ? = inconclusive; . = not tested or not shown; [ ] = another dose, or the depositor's remark. Most compounds without a hit are left out; they make up all but 11% or so of the library. Unless noted, the call rests on the fitted dose curve; in most records, active means well fitted curve in the direction sought with a large enough effect; inconclusive means small, poorly fitted or top-dose-only effect, or another doubt; inactive means no such curve, though single readings can be large; an effect the other way counts as inactive or inconclusive.

SMILES	IL1B secr inh	MCF10A rereplic	RORgamma inh	SW480 rerep	VP16 counter
CCCN(CCC)Cc1c(C(=O)N/N=C/C(C)=C\c2ccco2)nnn1-c1nonc1N	-59.9*	11.3%	?	?	?
Cc1cc(Cl)ccc1Oc1ccc(C(N)=O)cc1[N+](=O)[O-]	18.6	?	-14.3%	1.5%	0.2%
CC1CN(S(=O)(=O)c2ccc(C(=O)N(CCCN(C)C)c3nc4cc5c(cc4s3)OCCO5)cc2)CC(C)O1 (stereo not given)	?	8.1%	.	-1.1%	.
Cc1cc(C2CCCCC2)n(O)c(=O)c1	46.9	?	2µM*	?	2.24µM*
CCOC(=O)N1CCC(NC(=O)c2ccc3c(c2)N(C)C(=O)/C(=C/c2cccc(OC)c2)S3)CC1	0.5	?	?	2.0%	-25.3%
CCOC(=O)CSc1nc2ccccc2c(=O)n1CCN1CCOCC1	-1.2	-1.9%	-20.7%	-1.3%	-15.1%
Cc1nnc(SCC(=O)Nc2ccccc2)[nH]c1=O	-6.0	4.7%	-16.2%	-4.3%	-11.2%
CC1CCN(c2ccc3c(c2)S(=O)(=O)c2cccc(C(=O)NC[C@@H]4CCCO4)c2C3=O)CC1	35.3	?	.	?	.
COc1cc(NS(=O)(=O)c2ccc(C)cc2)c2c(c1N)C(=O)c1ccccc1C2=O	-14.7	.	.	.	.
C/C(=N\NC(=O)c1cc(C)nc2ccccc12)c1ccncc1	36.8	11.6µM*	-17.2%	5.17µM*	-7.8%
COc1ccc(OC)c(C2=NNC(=NCc3ccc4c(c3)OCO4)SC2)c1	0.0	-0.6%	-7.2%[10 µM]	-14.1%	1.2%
CCN(CC)C(=O)[C@H]1CC(CC(=O)NCC23CC4CC(CC(C4)C2)C3)C(=O)N2CCc3c([nH]c4ccccc34)[C@]12C (stereo not given in full)	?	?	.	23.1µM*	.
Cc1c(C=NNC(=O)c2ccc(Br)cc2)c2ccccn2c1C(=O)c1ccncc1	-11.4	-2.7%	.	-7.0%	.
CN1CCN(c2ncc3nc(-c4cccc(C#N)c4)c(=O)n(CCc4ccccc4)c3n2)CC1	.	.	-9.9%	.	1.1%
COc1c(/C=C2\SC(=Nc3ccccc3Cl)NC2=O)cccc1[N+](=O)[O-]	-13.4	?	?	0.8%	-4.4%
O=C1c2cccc3cccc(c23)C(=O)N1CC1CCN(CC(O)COCc2ccc3c(c2)OCO3)CC1 (stereo not given)	-80.7*	?	-21.4%	4.5%	-23.2%
S=c1[nH]nc(CCSCc2ccccc2)n1-c1ccccc1	26.7	-2.6%	2.82µM*	-6.7%	1.3%
O=C(Nc1cccc(-c2nc3ccccc3s2)c1)c1ccc2c(c1)OCO2	14.9	?	15.6%	?	8.4%
O=C(NC(Nc1ncc(S(=O)(=O)c2ccc([N+](=O)[O-])cc2)s1)(C(F)(F)F)C(F)(F)F)c1ccc(Cl)cc1	-76.2*	9.2µM*	?	?	11.2µM*
O=C1OCC(c2ccccc2)=C1c1ccccc1[N+](=O)[O-]	31.9	-0.9%	4.2%	-0.1%	13.8%
CC(C)(C)NC(=O)C[C@H]1C[C@H](C(=O)N2CCCCC2)[C@@]2(C)c3[nH]c4ccc(Cl)cc4c3CCN2C1=O	-23.5	?	.	?	.
CCCCCOc1ccc(C(O)C(CN2CCOCC2)c2ccccc2)cc1 (stereo not given)	-61.8*	?	25.2%	0.4%	7.4%
CO[C@@H](CCO)C[C@H]1O[C@H](C(=O)OC(C)C)CC[C@@H]1C	.	.	0.2%	.	-13.7%
CCc1ccn2cc(-c3ccc4c(c3)OCO4)nc2c1	-16.3	4.8%	1.12µM*	-1.5%	4.47µM*
ON=C1c2ccccc2-c2cc(Br)ccc21	-52.1*	?	.	14.8%	.
C#CCOc1c(Cl)cc(/C=C2/C(=O)ON=C2C)cc1OCC	10.7	-2.2%	25.8%	-2.5%	2.2%
C#CCOc1ccc(CNC[C@H]2O[C@@H](n3cnc4c(N)ncnc43)[C@H](O)[C@@H]2O)cc1	8.7	-1.8%	.	0.8%	.
Cc1cc(=O)oc2cc(OCC(=O)N/N=C/c3cc([N+](=O)[O-])ccc3O)ccc12	0.0	6.6%	1.26µM*	?	2.24µM*
